Assay results: PubChem BioAssay AID432 (Sanford-Burnham Center for Chemical Genomics, 2006)
Out of some 64,000 compounds screened, about 15 (0.02%) were called active. No rule for the calls is given here. A selection follows. Measured potencies and affinities stand elsewhere.

What follows are molecules tested against Bcl-2-related protein A1 (Mus musculus) (UniProt Q07440) (assay: Bfl-1 inhibitors, primary screen, biochemical, fluorescence polarization, FITC-Bid, mouse (AID 432)). Conditions: FITC-Bid BH3 peptide fluorescence polarization displacement; at 20 µM; active compounds read high.
Bcl-2-related protein A1 (Mus musculus), sequence (Q07440 whole entry, looked up): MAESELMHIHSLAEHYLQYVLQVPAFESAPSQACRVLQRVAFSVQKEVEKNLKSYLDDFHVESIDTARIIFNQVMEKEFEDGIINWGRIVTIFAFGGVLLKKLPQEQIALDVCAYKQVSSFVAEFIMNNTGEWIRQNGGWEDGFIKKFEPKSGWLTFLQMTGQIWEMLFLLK

displacement, inactive:
COC(=O)C(C)n1cnc2c(cnn2-c2ccc(Cl)cc2)c1=O (configuration not stated) 1.6%, CCCCCNC(=O)C(C#N)c1nc2ccccc2nc1N1CCCC1 (configuration not stated) 34.3%, Cn1c(SCc2ccccc2Cl)nnc1-c1cnccn1 -5.3%, COc1ccccc1OC(=O)c1ccc(SC)cc1OC -2.3%, Cc1cc(OCC(=O)Nc2cc(-c3nn4c(C)nnc4s3)ccc2C)ccc1Cl 10%, O=C1c2ccccc2C(Nc2ccc(S(=O)(=O)N3CCOCC3)cc2)N1c1cccnc1 (configuration not stated) 8.2%, N#CC1=C(N)OC2=C(C(=O)CCC2)C1c1ccsc1 (configuration not stated) -2.3%, Cc1csc2ncc(C(=O)Nc3cccc(C(F)(F)F)c3)c(=O)n12 -2%, Cc1ccc(-n2cccc2C(=S)N=P(N(C)C)(N(C)C)N(C)C)cc1 22.3%, Cc1ccccc1OCC(=O)NCCN(C)C -12%, CCCN1Cc2cccc(C(=O)Nc3ccc4c(c3)OCO4)c2C1=O -7.1%, COc1ccc(CCNC(=O)CSc2nnc(Cn3c(=O)sc4ccccc43)n2C)cc1OC 4.6%, O=C(c1ccc(Br)o1)N(Cc1ccccc1)c1ccccn1 -6.6%, Cn1c(=O)[nH]c(=O)c2c1nc(N1CCN(c3ccccc3)CC1)n2CCSc1ncccn1 4.5%, FC(F)(F)c1cccc(N2CCN(c3ccc4nnc(-c5ccccc5)n4n3)CC2)c1 0.4%, Fc1ccc(-c2nnc3ccc(N4CCCC4)nn23)cc1 -8.2%, COc1ccc2cnn(CCOc3ccccc3)c(=O)c2c1OC -3.4%, CCCn1c(SCC(=O)NCc2ccco2)nc2c1c(=O)n(C)c(=O)n2C -5.1%, CCOC(=O)C(NC(C)=O)(Nc1ccc(S(=O)(=O)Nc2onc(C)c2C)cc1)C(F)(F)F (configuration not stated) -2.1%, Cc1ccc(Nc2nc(C)cc(C)n2)c(Br)c1 -3.3%, CC(C)(C)NC(=O)NC(=O)COC(=O)C1CC(=O)N(Cc2ccccc2)C1 (configuration not stated) -5.1%, CCCCCOc1ccc(/C=c2\sc3ncnn3c2=O)cc1 -9%, Cc1csc(NC(=O)CSc2nnc(-c3ccco3)n2C)n1 -7.7%, COC(=O)c1[nH]c2ccc(C)cc2c1NC(=O)CN1CCCCC1C (configuration not stated) -1.2%, COc1ccccc1CNc1ncnc2c1cnn2-c1ccccc1 -2.9%, CN(C(=O)COC(=O)COc1ccccc1F)C1CCS(=O)(=O)C1 (configuration not stated) -1.5%, C=CCn1c(C)cc(C(=O)CSc2nnc(NCc3ccccc3)s2)c1C 3.3%, CCOc1ccccc1C(=O)NCc1ccc2c(c1)OCO2 2.9%, COc1ccc(NC(=O)C23CCC(C)(C(=O)C2)C3(C)C)cc1 (configuration not stated) -1.2%, COC(=O)c1cn(C(=O)OC)c2ccccc12 -6.7%, Nc1ccc2ncccc2c1 -3.5%, Oc1ccc(C=Nc2cccc3ncccc23)c(O)c1 4.8%, COc1cccc(OC)c1-c1nn2c(-c3ccco3)nnc2s1 -0.8%, CCOc1ccc(-c2nnc3sc(-c4c(OC)cccc4OC)nn23)cc1 7.5%, COc1cccc(OC)c1-c1nn2c(-c3ccccc3Cl)nnc2s1 -6.5%, COc1ccc(-c2nnc3sc(-c4ccccc4OC)nn23)cc1 0.2%, CSc1nnc(-c2ccccc2)n1C -1.8%, CCC(=O)N1CCc2cc(S(=O)(=O)CCC(=O)NCc3cccs3)ccc21 3.1%, CC(=O)Nc1ccc(NCC(O)COc2ccccc2)cc1 (configuration not stated) 9.6%, CC(=O)N1CCc2cc(S(=O)(=O)NCCC(=O)N3CCN(c4ccccn4)CC3)ccc21 0.4%, Cc1cc(=O)n2ncnc2n1COCCO -8.2%, COCC(C)NC(=O)CCS(=O)(=O)c1nc(-c2ccc(OC)cc2)cc(C(F)(F)F)n1 (configuration not stated) 6.4%, CCOC(=O)c1cnn2c(C)cc(-c3ccc(F)cc3)nc12 -7.8%, CCOC(=O)CCS(=O)(=O)c1nc(-c2ccccc2)cc(C(F)(F)F)n1 37.1%, Cc1cc(NC(=O)CCS(=O)(=O)c2nc(-c3ccccc3)cc(C(F)(F)F)n2)no1 -3%, CCC(=O)N1c2ccccc2-c2nnc(SC)nc2OC1c1ccc(OC)c(OC)c1 (configuration not stated) 0.1%, COc1cc(OC)c(C2Oc3nc(SC)nnc3-c3ccccc3N2C(C)=O)cc1OC (configuration not stated) 3.4%, CC(=O)NC1C(=O)N=C(SCC(=O)NCc2ccccc2)NC1=O (configuration not stated) 1.1%, O=c1n(-c2ccccc2)c(=O)n(Cc2ccccn2)n1Cc1ccccn1 -5.3%, Cc1nc2ccc(S(=O)(=O)Nc3ccccc3C)cc2s1 -3.4%, COc1ccc2c3c(cccc13)OCC2=O 12.2%, COc1ccc(C(C)=O)c2c(O)cccc12 -0.9%, CCn1c(N)c(C(=O)NC)sc1=S -2%, Cc1ccc(-c2nnc(COc3cccc(-n4cnnn4)c3)o2)cc1 -4.7%, C=CCn1cc(C(=O)NCCOC)c(=O)c2cc(S(=O)(=O)N(CC)CC)ccc21 1.1%, O=C(NC1CCCCNC1=O)c1ccc(Cl)cc1 (configuration not stated) -4%, CC1(C)CC(=O)C(C=NCCN2CCN(C(=O)CC3CCCC3)CC2)=C(O)C1 -1.8%, O=C1CSC(c2cn(-c3ccccc3)nc2-c2cc3ccccc3oc2=O)N1Cc1ccco1 (configuration not stated) -5.3%, COc1ccc(S(=O)(=O)N[C@@H](CC(C)C)C(=O)O)cc1 -6%, Cc1nc2c(c(=O)n1Cc1ccccc1Cl)c1nc3ccccc3nc1n2Cc1ccco1 -10.7%, N#Cc1c(NC(=O)CSc2nc(-c3ccco3)cc(C(F)(F)F)n2)sc2c1CCCC2 -0.1%, COc1ccc(C(=O)N2CCN(c3nnnn3-c3ccccc3)CC2)cc1OC 3.7%, Cc1cc(Nc2c(C)cccc2C)n2nc(C)nc2n1 -2.1%, COC(=O)c1ccc(C2C(C(=O)Nc3ccc(C)cc3C)=C(C)Nc3ncnn32)cc1 (configuration not stated) -1.9%, CCOC(=O)CN1C(=O)C(C)(C)Oc2ccc(C(=O)NC(C)(C)CC)cc21 -6.4%, Cc1cc(C)cc(N2CC34C=CC(O3)C(C(=O)OCC(=O)NCc3ccco3)C4C2=O)c1 (configuration not stated) -10.1%, Cc1nc2scc(-c3ccccc3)c2c(=O)n1N -4%, COc1ccc(S(=O)(=O)Cc2ccc(C(=O)N3CCN(c4ccc(Cl)cc4)CC3)o2)cc1 -2.7%, Nc1nc(-c2cccc(NS(=O)(=O)c3ccccc3)c2)cs1 5.8%, CN(C)c1nc(NCc2ccccc2)nc(Oc2ccc(=O)[nH]n2)n1 -7.2%, COc1cc(C(c2nnnn2C2CCCC2)N2CCc3ccccc3C2)ccc1O (configuration not stated) -5.3%, Cc1ccnc(NS(=O)(=O)c2ccc(NC(=O)C3CCCCC3C(=O)O)cc2)n1 (configuration not stated) -3.9%, Cc1csc(NC(=O)CCn2c(=O)oc3ccccc32)n1 2.1%, O=C1CC(N(Cc2ccco2)C(=O)Nc2ccc(F)cc2)C(=O)N1c1ccc(F)cc1 (configuration not stated) 1.2%, CCOc1ccc(OCC)c(NC(=O)CSc2nnc(-c3cccnc3)o2)c1 -6%, CCOC(=O)C1CCN(C2CC(=O)N(c3cccc(Cl)c3)C2=O)CC1 (configuration not stated) 5.3%, CCN(CC)C(=O)CSC1=C(C#N)C(c2cccs2)C=C(C)N1 (configuration not stated) 4.6%, O=C(NCCN1C(=O)C2C3C=CC(C3)C2C1=O)NCc1ccccc1 (configuration not stated) 8.8%, CCOC(=O)C1CCCN(C(=O)c2cn(C)c3ccc(S(=O)(=O)N(C)C)cc3c2=O)C1 (configuration not stated) -2.5%, COc1cccc(NC(=O)c2ncn[nH]2)c1 -5.2%, O=C(O)c1ccc(COc2c(F)c(F)cc(F)c2F)cc1 -4%, CCOCCn1c(SCc2cccc(C)c2)nc2c1c(=O)[nH]c(=O)n2C 2.1%, O=C(OCc1cccc2ccccc12)c1ccc2c(=O)[nH]c(CN3CCOCC3)nc2c1 -1.5%, Cc1cc2cc(C(c3nnnn3Cc3ccco3)N3CCc4ccccc43)c(=O)[nH]c2cc1C (configuration not stated) 6.1%, CCOC(=O)Cc1nnc(NC(=O)c2cccc(OCC)c2)s1 -3.8%, CCn1cc(Cl)c(C(=O)Nc2nc3ccccc3n2CCN2CCCCC2)n1 7.6%, O=C(Nc1c(C(=O)N2CCCCC2)cnn1-c1ccccc1)c1ccccc1 1.1%, O=C1CCCCCN1C(=O)c1cccc(C(=O)N2CCCCCC2=O)c1 -3.4%, CCOCC(=O)N1CCCC(C(=O)OCC)C1 (configuration not stated) 5.1%, COC(=O)c1cc(=O)[nH]c(SCc2cccc(C)c2)n1 -9.3%, CC(C)CCNC(=O)NC(=O)COc1ccccc1C#N -1.9%, CCCS(=O)(=O)N1CCCC(C(=O)NCCN(CC)c2ccccc2)C1 (configuration not stated) -0.1%, CCCN1C(=O)CC(c2ccco2)Sc2ccccc21 (configuration not stated) -8.4%, CN(C)S(=O)(=O)c1ccc(C(=O)Nc2ccc(F)cc2F)cc1 -3.7%, O=S(=O)(c1ccccc1)c1cccc(S(=O)(=O)N2CCCCC2)c1 -8.3%, CC1=C(C(N)=O)C(c2cccc(O)c2)n2nc(CCCO)nc2N1 (configuration not stated) -2.3%, O=C(c1ccccc1S(=O)(=O)NCc1ccccc1)N1CCCCC1 -2.9%
